In PubChem BioAssay (Tox21):
Results filed as inconclusive are left out. A call without a number means that no potency is given here. Activity calls are given as the source filed them. Calls come from the whole dose curve; as a rule, active = well fitted cell-killing curve with a large enough effect in the repeat runs; inconclusive = weak or mixed curves, or effect the other way; inactive = flat fitted curve, though single readings scatter.

assay: qHTS RealTime-Glo MT Cell Viability Assay in HEK293 cells - 16 hour (AID 1224872); conditions: RealTime-Glo luminescence; series mostly up to 76.8 µM; note: nearly all actives have a fitted effect of over 50% in size
Source text: National Center for Advancing Translational Sciences [NCATS]
NIH Chemical Genomics Center [NCGC]
U.S. Environmental Protection Agency [EPA]
National Institutes of Environmental Health Sciences [NIEHS]
National Toxicology Program [NTP]
U.S. Food and Drug Administration [FDA]
Measure of cell viability is critical in the cell-base assay. Analysis of cell viability is necessary for the characterization of cell responses to cytotoxic drugs and environmental stress. A RealTime-Glo MT Cell Viability Assay to monitor cell viability in real time of continues cell culture during 40 hours of compound treatment was used to screen Tox21 10K library compounds in Hek293 cells. The RealTime-Glo MT Cell Viability Assay is a nonlytic, homogeneous, bioluminescent method to measure cell viability in real time using a simple, plate-based method. The assay involves adding NanoLuc luciferase and a cell-permeant prosubstrate to cells in culture. Viable cells reduce the proprietary prosubstrate to generate a substrate for NanoLuc luciferase. This substrate diffuses from cells into the surrounding culture medium, where it is rapidly used by the NanoLuc Enzyme to produce a luminescent signal. The signal correlates with the number of viable cells, making the assay well suited for cytotoxicity studies.
Tox21 Assay Protocol Summary:
The mixture of Hek293 cell suspension and reagents were dispensed at 600cells/6 ul/well in 1536-well tissue culture treated black solid bottom plates using a Multidrop dispenser. After the assay plates were incubated at a 37 C/5% CO2 incubator for 5 hours, 23 nL of compounds dissolved in DMSO, positive and negative controls was transferred to the assay plate by a pintool work station. The plates were incubated at 37 C for 40 hours. The luminescence intensity were measured at 0h, 8h, 16h, 24h, 32h and 40h time points using ViewLux plate reader during compound treatment.
Potency is the fitted concentration of half-maximal effect.

Compound	Potency
CCCCCCI	inactive
CC(CCc1ccccc1)NC(C)C(O)c1ccc(O)cc1 (stereo not given)	inactive
CC1(C)C(=O)NC(=O)NC1=O	inactive
CCN(Cc1ccc(Cl)nc1)/C(=C/[N+](=O)[O-])NC	inactive
CSc1ccc(C(=O)C(C)(C)N2CCOCC2)cc1	inactive
CN1C(=S)CN=C(c2ccccc2)c2cc(Cl)ccc21	inactive
COC(=O)C(C)Oc1ccc(Oc2ccc(Cl)cc2Cl)cc1 (stereo not given)	inactive
N#CCCC#N	inactive
CN1CCC(O)(c2ccc(F)cc2)C(C(=O)c2ccc(F)cc2)C1 (stereo not given)	inactive
OC(c1ccccc1)(c1ccccc1)C1CCNCC1	inactive
CCC(C)n1c(=O)[nH]c(C)c(Br)c1=O (stereo not given)	inactive
N#CC(Cl)(Cl)Cl	inactive
COC(=O)c1c(C(F)F)nc(C(F)(F)F)c(C2=NCCS2)c1CC(C)C	inactive
OC(c1ccc(F)cc1)(c1cncnc1)c1ccccc1Cl (stereo not given)	inactive
Nc1n[nH]c(N)n1	inactive
[Cl][Sn]([Cl])([Cl])[Cl]	inactive
c1cc2c(c(N3CCNCC3)c1)OCCO2	inactive
CCOC(=O)C1(c2ccccc2)CCN(CCc2ccc(N)cc2)CC1	inactive
ClC(Cl)Br	inactive
CNC(=O)Oc1ccccc1C1OCCO1	inactive

Compound	Potency
Cc1nc(N)nc(N)n1	inactive
CCCSC(=O)N(CCC)CCC	inactive
N#CCBr	inactive
COc1cc(OC)nc(Sc2cccc(Cl)c2C(=O)O)n1	inactive
CN1C[C@@H](NS(=O)(=O)N(C)C)C[C@@H]2c3cccc4c3c(cn4C)C[C@H]21	inactive
COC(=O)c1ccccc1S(=O)(=O)NC(=O)N(C)c1nc(C)nc(OC)n1	inactive
ClC(Br)Br	inactive
COC(=O)c1ccccc1S(=O)(=O)NC(=O)Nc1nc(C)cc(C)n1	inactive
CCS(=O)(=O)C(C)(C)S(=O)(=O)CC	inactive
CCN(CC)C(=O)[C@@H]1C=C2c3cccc4[nH]cc(c34)C[C@H]2N(C)C1	inactive
CC(=O)CC(c1ccc(Cl)cc1)c1c(O)c2ccccc2oc1=O (stereo not given)	inactive
CCCCCCBr	inactive
Cc1ccccc1CO[C@@H]1C[C@@]2(C(C)C)CC[C@]1(C)O2	inactive
CNC(=O)Oc1cccc(C(C)C)c1	inactive
O=C(N[C@H]1CN2CCC1CC2)c1cc2ccoc2cn1	inactive
COCC(=O)N(c1c(C)cccc1C)N1CCOC1=O	inactive
O=C1OC(c2ccc(O)c(S(=O)(=O)O)c2)(c2ccc(O)c(S(=O)(=O)O)c2)c2c(Br)c(Br)c(Br)c(Br)c21	inactive
c1cc[c]([Hg][c]2ccccc2)cc1	34.7 µM (active)
COc1cc2c(cc1OC)[C@@]13CCN4CC5=CCO[C@H]6CC(=O)N2[C@H]1[C@H]6[C@H]5C[C@H]43	inactive
CCCCC(=O)Cl	inactive
